# Laboratory results from PubChem BioAssay AID540332 (The Scripps Research Institute Molecular Screening Center, 2011).
# Calls of active or inactive are those of the source. The rule behind the calls is not given here.
# Test system: Imidazoline I2
# Test: selectivity profile across receptors and CYP450s – biochemical, Ricerca HitProfilingScreen, CYP450, set 2, selectivity assay for S1P4 agonist project, profiling panel (AID 540332)
# Details: Central; at 30 µM; hits give high values
smiles,measurement,value
COCCN=C1S/C(=C\c2cc(C)n(-c3ccc(F)cc3F)c2C)C(=O)N1C,inhibition,2% (inactive)
